nsP2pro primary: CHIKV nsP2 protease inhibition, primary qHTS. 31,000 compounds, 1.1% hits. AID 1964107. FRET peptide cleavage, nsP2pro, fluorescence 1 h. Q8JUX6. Potency, µM (highest dose often 24.9 µM), without a hit: at the highest dose activity change, negative = inhibition, actives largely listed as inhibitors; also: nearly all actives have a fitted effect of over 60% in size
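Enzyme 150 nM, substrate 2.5 uM (both final); Tris-HCl 10 mM pH 8.0 + 0.01% Tween 20; cpd up to 25 uM, 7 pts; 15 min preinc., 1 h RT; fluorescence ex 525/em 598.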
nsP2 cell sec: secondary cell-based test for CHIKV nsP2 protease inhibitors | shares compounds with nsP2pro primary | cell-based CHIKV nsP2 protease reporter assay | Potency, µM (series often up to 51.1 µM), for inactives: at the top dose activity change, negative = inhibition, usual class: inhibitors | 450 compounds, 10% hits; also: nearly all actives have a fitted effect of over 70% in size
CHIKV NSP2 FL: full-length CHIKV NSP2 protease inhibition, selectivity. 410 compounds, 39% hits. Potency, µM (series often up to 50.7 µM), without a hit: at the top dose activity change, negative = inhibition, hits mostly inhibitors. Full-length CHIKV NSP2 protease enzymatic counterscreen. AID 1964101. shares compounds with nsP2pro primary; also: nearly all actives have a fitted effect of over 65% in size
Furin counter: inhibits human furin in a CHIKV nsP2 protease selectivity counterscreen | shares compounds with nsP2pro primary | Recombinant human furin enzymatic counterscreen, fluorogenic substrate | Potency, µM (series often up to 50.6 µM), inactives show top-dose activity change, negative = inhibition, actives largely listed as inhibitors | 410 compounds, 6% hits | AID 1964102
nsP2 NS23 pep: selectivity test for CHIKV nsP2 protease inhibitors: endogenous NS2/3 peptide | shares compounds with nsP2pro primary | Purified CHIKV nsP2 protease, endogenous NS2/3 peptide cleavage | Potency, µM (top dose mostly 51 µM), inactives show top-dose activity change, negative = inhibition, usual class: inhibitors | 410 compounds, 34% hits | AID 1964103; also: nearly all actives have a fitted effect of over 55% in size
Papain counter: inhibits papain in a CHIKV nsP2 protease selectivity counterscreen; shares compounds with nsP2pro primary; purified papain protease activity, enzymatic inhibition; Potency, µM (highest dose often 51 µM), for the others: at the top dose activity change, negative = inhibition, most hits filed as inhibitors; 410 compounds, 5% hits; AID 1964104
nsP2pro conf qHTS: confirmation of CHIKV nsP2 protease inhibitors; shares compounds with nsP2pro primary; CHIKV nsP2 protease enzymatic activity, qHTS; Potency, µM (doses to about 25.5 µM), inactives show at the top dose activity change, negative = inhibition, actives largely listed as inhibitors; 410 compounds, 43% hits; AID 1964105; also: nearly all actives have a fitted effect of over 75% in size
HCV NS3 4A cs: HCV NS3/4A protease inhibition, counterscreen; shares compounds with nsP2pro primary; 410 compounds, 20% hits; Potency, µM (highest dose often 50.9 µM), hits mostly inhibitors; HCV NS3/4A protease biochemical counterscreen; also: nearly all actives have a fitted effect of over 55% in size
* = called active by the depositor; i = inactive; ? = inconclusive; ! = not active in a repeat; [ ] = dose if it differs, or a comment. This excerpt belongs to a sample that is enriched for hits. Calls follow the shape of the full dose curve. % is scaled to controls: 0 for no effect and ±100 for the full control effect; potency is read from the fitted curve at half-maximal effect.

SMILES	nsP2pro primary	others
CC(C)n1nccc1-c1ncccc1COc1cccc(O)c1C=O	-20%
C=CCCCCCCCCC(=O)O	4.3µM*	nsP2 cell sec=-4%[17.6 µM];CHIKV NSP2 FL=1.4µM*;Furin counter=?;nsP2 NS23 pep=?;Papain counter=?;nsP2pro conf qHTS=2.2µM*;HCV NS3 4A cs=i
CS(=O)(=O)Nc1ccc(OCC(=O)N2CCN(c3ccc(F)cc3)CC2)nc1	-15%
O=C(Nc1ccc([N+](=O)[O-])cc1)Nc1ccc([N+](=O)[O-])cc1	-8%
CNc1oc(-c2c[nH]c3ccccc23)nc1C#N	i
CN(C)c1cnc2c(O)ccc(C(=O)O)c2c1	i
C=CCNc1oc(-c2cccc3ccccc23)nc1C#N	3%
Oc1cccc2cc(C3CC3)cnc12	i
CC(C)c1ccc(S(=O)(=O)c2cnc(SCC(=O)Nc3ccc4c(c3)OCCO4)[nH]c2=O)cc1	4µM*	nsP2 cell sec=?;CHIKV NSP2 FL=-14%;Furin counter=-8%;nsP2 NS23 pep=208%;Papain counter=?;nsP2pro conf qHTS=65%;HCV NS3 4A cs=i
CCC(CC)c1cc([C@H]2CN3CC[C@H]2C[C@@H]3CNC2CCN(C)CC2)nc(-c2ccncc2)n1	5%
COC(=O)c1c(NC(=O)/C(C#N)=C/c2ccccc2)sc2c1C(C(=O)OC)CC2 (centres undefined)	0%
Cc1ccc2nc(NC(=O)c3cccn(Cc4ccccc4F)c3=O)sc2c1	-13%
Cc1ccc(Cc2c(C)nc3nc(SCC(=O)NCCN4CCNCC4)nn3c2C)cc1	7%
C[C@]12CCC[C@](C)(C(=O)O)C1CCC13C=C(CO)C(CCC12)C3 (some centres undefined)	-8%
C=C1C(=O)O[C@H]2C1[C@H](OC(=O)/C(=C/CO)COC(=O)/C(C)=C/CO)CC(=C)[C@@H]1CC(=O)[C@@H](C)[C@@H]12 (some centres undefined)	1.2µM*	nsP2 cell sec=?;CHIKV NSP2 FL=1.8µM*;Furin counter=-5%[17.3 µM];nsP2 NS23 pep=3.6µM*;Papain counter=-7%[17.2 µM];nsP2pro conf qHTS=0.87µM*;HCV NS3 4A cs=?
CC1CCC(C(=O)Nc2ccc([S+](=O)([O-])Nc3nccs3)cc2)CC1 (centres undefined)	-3%
Cc1noc(C)c1-c1cnc(Nc2ccc(CN3CCN(C)CC3)cc2)c2c1CCO2	-9%[39.2 µM]
O=C(Nc1cccs1)NC1CCN(c2ccc(C(F)(F)F)cn2)C1 (centres undefined)	?	nsP2 cell sec=?;CHIKV NSP2 FL=?;Furin counter=-3%;nsP2 NS23 pep=?;Papain counter=-15%;nsP2pro conf qHTS=?;HCV NS3 4A cs=i
Cc1nn(-c2ccccc2)c2c1C(C1CC1)N(C1CCN(Cc3cccc(OC(F)(F)F)c3)CC1)C2=O (centres undefined)	2%
CO[C@H]1c2cc(C(C)C)c(O)c(O)c2[C@@]23CCCC(C)(C)C2[C@@H]1OC3=O (some centres undefined)	6.1µM*	nsP2 cell sec=-19%[33.5 µM];CHIKV NSP2 FL=16µM*;Furin counter=-10%[33.5 µM];nsP2 NS23 pep=13µM*;Papain counter=?;nsP2pro conf qHTS=5.5µM*;HCV NS3 4A cs=i
CC(C(=O)O)c1ccc(CC2CCCC2=O)cc1 (centres undefined)	-2%
CCOC(=O)CSc1nc2ccc(NC(=O)c3ccc(Cl)cc3)cc2s1	?	nsP2 cell sec=-7%
O=C(Nc1ccc(F)c(C(F)(F)F)c1)Nc1nnc(-c2cccnc2)s1	-1%
COc1cccc2sc(NC(=O)c3ccc4c(c3)OCCN(C3CCC3)C4)nc12	i
COc1ccc(NCc2cc3cc4c(cc3n(CC(=O)Nc3ccc(C)cc3C)c2=O)OCO4)cc1	?	nsP2 cell sec=4%
SMILES	nsP2pro primary	others
Cc1ccc(CNC(=O)c2nc(SCc3ccc(C)cc3)ncc2Cl)cc1	-23%
CCOC(=O)c1c2c3c(cccc3[nH]c1=O)C(=O)c1ccccc1-2	?	nsP2 cell sec=6%;CHIKV NSP2 FL=4%;Furin counter=-4%;nsP2 NS23 pep=i;Papain counter=-15%;nsP2pro conf qHTS=7%;HCV NS3 4A cs=i
Cc1cccc(N2CCN(c3ccc(NC(=O)c4ccccc4)cc3C(=O)O)CC2C)c1 (centres undefined)	?	nsP2 cell sec=9%;CHIKV NSP2 FL=6.5µM*;Furin counter=?;nsP2 NS23 pep=16µM*;Papain counter=21%;nsP2pro conf qHTS=8µM*;HCV NS3 4A cs=3.7µM*
COC(=O)c1c(NC(=O)CCCOc2ccccc2C)sc2c1CCC(C)C2 (centres undefined)	-18%
CN(C)Cc1nnc(C2CC(NC(=O)c3cc(-c4ccsc4)n[nH]3)C2)n1C (centres undefined)	-1%
Cc1ccc(C)c(N2CCN(C(c3ccc(F)cc3)c3nnc(-c4ccccc4)o3)CC2)c1 (centres undefined)	?	nsP2 cell sec=-3%;CHIKV NSP2 FL=21µM*;Furin counter=-6%;nsP2 NS23 pep=?;Papain counter=-10%;nsP2pro conf qHTS=?;HCV NS3 4A cs=12µM*
O=C(O)C1(c2ccc(-c3ccc(Cl)c(Cl)c3)c(F)c2)CC1	12%
Cc1cnc(C2CCOCC2)n1CC1CCN(C(=O)c2cccnc2)CC1	-4%
N#CC1=C(Nc2nc3ccccc3o2)OC2=C(C(=O)CCC2)C1c1[nH]ncc1Cl (centres undefined)	i
CCC1(O)CC2c3cc(OC)c(OC)cc3CCN2CC1CC(C)C (centres undefined)	-12%
Cc1cnc(-c2ccccc2C(C)C)nc1NCc1ccc(-c2ccnc(C(F)(F)F)c2)cc1	-5%
O=[S+]1([O-])[C@@H](c2ccccc2)[C@H](COCc2ccccc2)CN1C1CC1	-6%
Cc1cc(OCCN(C)C)c(C)c2c1CC[C@@H]([C@H](C)C(=O)NCc1cccs1)C2	37%[39.2 µM]
CCc1nc2c(c(-c3ccc(O)cc3)n1)CCN(Cc1ccc(F)cc1)CC2	4%

Screening data: PubChem, National Center for Advancing Translational Sciences (NCATS)
